# Measured values as given in the supplement of paper PMC7724964.
# T1: NUP98 730-880 Nucleoporin2 (domain begin residue: 730, domain end residue: 880), P52948
# T1 chain: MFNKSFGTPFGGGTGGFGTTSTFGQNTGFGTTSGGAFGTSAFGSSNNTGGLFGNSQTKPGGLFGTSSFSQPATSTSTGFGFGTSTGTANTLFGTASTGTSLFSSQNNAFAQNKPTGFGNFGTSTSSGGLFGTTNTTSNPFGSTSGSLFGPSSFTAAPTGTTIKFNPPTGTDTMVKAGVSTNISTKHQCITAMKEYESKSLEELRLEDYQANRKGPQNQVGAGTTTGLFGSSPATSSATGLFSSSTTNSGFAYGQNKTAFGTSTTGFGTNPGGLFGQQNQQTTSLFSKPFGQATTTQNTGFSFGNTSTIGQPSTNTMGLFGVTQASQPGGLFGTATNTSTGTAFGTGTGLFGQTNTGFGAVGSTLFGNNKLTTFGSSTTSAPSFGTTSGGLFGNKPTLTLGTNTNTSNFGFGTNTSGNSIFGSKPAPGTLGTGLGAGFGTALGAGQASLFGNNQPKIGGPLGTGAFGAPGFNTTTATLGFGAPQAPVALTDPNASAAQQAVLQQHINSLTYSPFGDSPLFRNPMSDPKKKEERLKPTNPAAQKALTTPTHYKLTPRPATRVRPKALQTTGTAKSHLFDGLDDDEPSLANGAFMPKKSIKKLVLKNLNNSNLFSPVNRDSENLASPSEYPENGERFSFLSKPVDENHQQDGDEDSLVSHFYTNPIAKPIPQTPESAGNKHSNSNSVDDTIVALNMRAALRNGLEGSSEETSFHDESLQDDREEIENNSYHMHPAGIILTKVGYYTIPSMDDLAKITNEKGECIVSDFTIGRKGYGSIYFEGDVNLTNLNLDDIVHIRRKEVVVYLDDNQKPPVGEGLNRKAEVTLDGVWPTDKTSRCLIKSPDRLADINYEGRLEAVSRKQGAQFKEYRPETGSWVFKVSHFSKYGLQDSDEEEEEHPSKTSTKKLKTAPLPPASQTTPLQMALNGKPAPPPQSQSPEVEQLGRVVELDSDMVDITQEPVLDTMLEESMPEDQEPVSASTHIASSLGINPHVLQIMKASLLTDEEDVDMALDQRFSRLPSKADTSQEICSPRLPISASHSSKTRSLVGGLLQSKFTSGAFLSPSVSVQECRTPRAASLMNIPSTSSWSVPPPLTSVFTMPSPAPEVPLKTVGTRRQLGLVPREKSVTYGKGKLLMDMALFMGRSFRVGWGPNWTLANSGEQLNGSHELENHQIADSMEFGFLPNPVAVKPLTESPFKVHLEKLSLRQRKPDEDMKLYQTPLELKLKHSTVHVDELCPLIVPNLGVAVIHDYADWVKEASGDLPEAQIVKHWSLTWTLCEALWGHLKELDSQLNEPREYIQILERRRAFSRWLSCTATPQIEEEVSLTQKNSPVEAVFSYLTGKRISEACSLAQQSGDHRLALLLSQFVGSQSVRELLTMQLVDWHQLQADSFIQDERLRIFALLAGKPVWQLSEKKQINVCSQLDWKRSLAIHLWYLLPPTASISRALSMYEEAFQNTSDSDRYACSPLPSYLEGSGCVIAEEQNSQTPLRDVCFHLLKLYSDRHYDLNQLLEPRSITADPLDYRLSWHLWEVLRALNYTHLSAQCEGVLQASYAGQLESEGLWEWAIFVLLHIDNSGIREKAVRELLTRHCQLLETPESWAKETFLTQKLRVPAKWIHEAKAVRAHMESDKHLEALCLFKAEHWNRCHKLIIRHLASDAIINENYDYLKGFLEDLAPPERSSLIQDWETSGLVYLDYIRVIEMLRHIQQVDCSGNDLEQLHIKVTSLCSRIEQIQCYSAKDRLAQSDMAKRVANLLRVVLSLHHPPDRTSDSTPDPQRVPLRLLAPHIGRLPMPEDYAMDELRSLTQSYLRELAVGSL
# T2: NXT1 1-140 NTF2 (domain begin residue: 1, domain end residue: 140), Q9UKK6
# T2 chain: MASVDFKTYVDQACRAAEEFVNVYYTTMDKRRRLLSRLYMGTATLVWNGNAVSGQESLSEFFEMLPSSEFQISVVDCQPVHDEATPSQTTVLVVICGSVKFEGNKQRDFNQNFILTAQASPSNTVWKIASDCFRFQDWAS
# Assays:
# Experiment in all cases: phage ELISA signal ratio (GST-PRM binding over GST background); higher = stronger binding of peptide-phage to the PRM
# [1] = biological target: NXF1 565-619 TAP_C (domain begin residue: 565, domain end residue: 619)
# Outline: (§1)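 Human peptide recognition domains were expressed in 96-well plates as fusions to the C-terminus of glutathione S-transferase (GST) and selected against an M13 phage library displaying randomized hexadecapeptides, cysteine-free and glycine-flanked, on the gene-8 major coat protein. Five selection rounds were run, and approximately 48 individual clones from rounds 4 and 5 were tested by phage ELISA. Each value is the ELISA signal on the GST-domain fusion divided by the signal on GST alone. Positive clones were sequenced.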
# [2] = biological target: T1, NUP98 730-880 Nucleoporin2 (domain …
# Outline: as §1
# [3] = biological target: PAF1 165-376 Paf1 (domain begin residue: 165, domain end residue: 376), Q8N7H5
# Outline: as §1
# [4] = biological target: NXF1 203-359 LRR_1 (domain begin residue: 203, domain end residue: 359)
# Outline: as §1
# [5] = biological target: PABPC1 544-623 PABP (domain begin residue: 544, domain end residue: 623)
# Outline: as §1
# [6] = biological target: T2, NXT1 1-140 NTF2 (domain begin residue: …
# Outline: as §1
binder,measurement,setting,value
EFINFTWMEAMGTPNS,phage ELISA signal ratio,[1],13.2
WVGNNDWENEWPWVIL,phage ELISA signal ratio,[2],7.89
SELWDHWIEWNDVYQT,phage ELISA signal ratio,[3],3.06
VVQIEGFDFQWKPEWF,phage ELISA signal ratio,[1],13.2
FEMLWREHMEKFDVEV,phage ELISA signal ratio,[4],28.4
SMEMMNFTWDPEWFIE,phage ELISA signal ratio,[1],12.9
KPVPSFWVDWHVQAMT,phage ELISA signal ratio,[5],20.9
EIEEFSFTWQPEWEVR,phage ELISA signal ratio,[1],8.54
GYGWEELPPIMTVAPD,phage ELISA signal ratio,[2],23.2
QGWMPWDPQDLDWWVG,phage ELISA signal ratio,[2],7.31
YPIEQFSFDIWDQMVE,phage ELISA signal ratio,[1],12
LPGEYNMMEWRQAVMG,phage ELISA signal ratio,[5],3.49
WEQQWFEWTHIEGQDD,phage ELISA signal ratio,[3],2.51
PNFEDYWRTAEQWHQP,phage ELISA signal ratio,[4],25.4
FENYWKGYQEVPLESR,phage ELISA signal ratio,[4],18.9
FETLWARHAQGQTQVE,phage ELISA signal ratio,[4],22
QQLADIPTYEWLQRNH,phage ELISA signal ratio,[5],27
GDFGPDWFSFAWTEEM,phage ELISA signal ratio,[1],13.4
TIDWESVIKTYSPWLD,phage ELISA signal ratio,[5],29.8
EQKQTDSFYWIWQHLD,phage ELISA signal ratio,[6],3.56
FEELWLKHTAVSKTTE,phage ELISA signal ratio,[4],32.5
MWEPELYDDFHEAVTY,phage ELISA signal ratio,[2],18.1
VQMWSFEQIWVEHMMG,phage ELISA signal ratio,[4],20.1
QYNFLWEHLVQPRPAT,phage ELISA signal ratio,[6],16.1
IEVYSYMENMYDHPPV,phage ELISA signal ratio,[3],3.73
MWIYNEKWDMFLPYKL,phage ELISA signal ratio,[6],20.3
DIPFSFQWSTDMHPVS,phage ELISA signal ratio,[1],6.7
MAGPESLNFSWDYIMN,phage ELISA signal ratio,[1],13.4
GIPYPDFNWENISTLV,phage ELISA signal ratio,[1],6.41
